Measured values published in PubChem BioAssay (NCATS).
Where “and” joins values, the source holds several entries; their conditions need not be identical. Equal entries are not always repeated. Inconclusive results are not listed. Calls of active or inactive are those of the source. Calls follow the shape of the dose curve; as a rule, active = well fitted inhibition curve with a large enough effect; inconclusive = small, poorly fitted or top-dose-only effect; inactive = flat fitted curve, though single readings scatter.

Key:
[1] = test system: PAD; test: qHTS profiling for inhibitors of Plasmodium falciparum proliferation (AID 504749);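 also: 0% = DMSO vehicle and full inhibition = artemisinin control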; details: P. falciparum in erythrocytes, SYBR Green DNA, 72 h; series mostly up to 28.7 µM
How it was run: (§1)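 SYBR Green fluorescence of parasite DNA, read after lysis and overnight dark incubation, measured growth over 72 h in erythrocyte culture at 0.3% parasitemia and 2.5% hematocrit. Data normalised to DMSO and 0.29 uM artemisinin, with plate-drift correction.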

[2] = test system: PC15; test: as above; details: P. falciparum in erythrocytes, SYBR Green DNA, 72 h; series mostly up to 28.7 µM
How it was run: as §1

[3] = test system: PC26; test: as above; details: P. falciparum in erythrocytes, SYBR Green DNA, 72 h; series mostly up to 28.7 µM
How it was run: as §1

[4] = test system: SC27B; test: as above; details: P. falciparum in erythrocytes, SYBR Green DNA, 72 h; series mostly up to 28.7 µM
How it was run: as §1

[5] = test system: TAB109; test: as above; details: P. falciparum in erythrocytes, SYBR Green DNA, 72 h; series mostly up to 28.7 µM
How it was run: as §1

[6] = test system: TAB113; test: as above; details: P. falciparum in erythrocytes, SYBR Green DNA, 72 h; series mostly up to 28.7 µM
How it was run: as §1

[7] = test system: W2; test: as above; details: P. falciparum in erythrocytes, SYBR Green DNA, 72 h; series mostly up to 28.7 µM
How it was run: as §1

[8] = test system: CRL-7250; test: Cytotoxic Profiling of Annotated Libraries Using Quantitative High-Throughput Screening (AID 1296008); details: Five cell lines viability, CellTiter-Glo ATP luminescence, 48-72 h; max response: hits give low values; also: potency is read from the fitted curve at half-maximal effect; as to max response: % is scaled to controls: 0 for no effect and ±100 for the full control effect
How it was run: (§2)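 Cytotoxicity was measured as CellTiter-Glo ATP luminescence, read after 10 min at room temperature. Compound treatment of the cells lasted 48 or 72 hr at 37 degrees Celsius in a qHTS format.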

[9] = test system: HEK293; test: as above; details: Five cell lines viability, CellTiter-Glo ATP luminescence, 48-72 h; max response: hits give low values
How it was run: as §2

[10] = test system: KB-3-1; test: as above; details: Five cell lines viability, CellTiter-Glo ATP luminescence, 48-72 h; max response: hits give low values
How it was run: as §2

[11] = test system: NIH3T3; test: as above; details: Five cell lines viability, CellTiter-Glo ATP luminescence, 48-72 h; max response: hits give low values
How it was run: as §2

[12] = test system: MCC-13; test: qHTS assay to identify novel small-molecules to repurpose for Merkel cell carcinoma treatment (AID 1296009); details: MCC and control cell lines, CellTiter-Glo viability, 72 h; series mostly up to 46 µM; also: potency is read from the fitted curve at half-maximal effect
How it was run: (§3)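 Cell viability, measured as CellTiter-Glo luminescence, was normalized between DMSO and no-cell wells. The cells had been exposed to 8- or 11-point compound dilutions for 72 hr at 37 degree celsius.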

[13] = test system: MKL-1; test: as above; details: MCC and control cell lines, CellTiter-Glo viability, 72 h; series mostly up to 46 µM
How it was run: as §3

[14] = test system: MCC-26; test: as above; details: MCC and control cell lines, CellTiter-Glo viability, 72 h; series mostly up to 46 µM
How it was run: as §3

[15] = test system: HaCat; test: Cytotoxic Profiling of Annotated Libraries Using Quantitative High-Throughput Screening (AID 1296008); details: Five cell lines viability, CellTiter-Glo ATP luminescence, 48-72 h; max response: hits give low values; also: potency is read from the fitted curve at half-maximal effect; as to max response: % is scaled to controls: 0 for no effect and ±100 for the full control effect
How it was run: as §2

[16] = test system: HACAT; test: qHTS assay to identify novel small-molecules to repurpose for Merkel cell carcinoma treatment (AID 1296009); details: MCC and control cell lines, CellTiter-Glo viability, 72 h; at 44.8 µM (top of the series) unless noted; also: potency is read from the fitted curve at half-maximal effect
How it was run: as §3

[17] = test system: PC49; test: qHTS profiling for inhibitors of Plasmodium falciparum proliferation (AID 504749);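 also: 0% = DMSO vehicle and full inhibition = artemisinin control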; details: P. falciparum in erythrocytes, SYBR Green DNA, 72 h; series mostly up to 28.7 µM
How it was run: as §1

[18] = test system: TAB165; test: as above; details: P. falciparum in erythrocytes, SYBR Green DNA, 72 h; series mostly up to 28.7 µM
How it was run: as §1

[19] = test system: HEK293T; test: qHTS assay to identify novel small-molecules to repurpose for Merkel cell carcinoma treatment (AID 1296009); details: MCC and control cell lines, CellTiter-Glo viability, 72 h; at 44.8 µM (top of the series) unless noted; also: potency is read from the fitted curve at half-maximal effect
How it was run: as §3

[20] = test system: CRL-7250; test: as above; details: MCC and control cell lines, CellTiter-Glo viability, 72 h; at 44.8 µM (top of the series) unless noted
How it was run: as §3
Also: nearly all actives have a fitted effect of over 60% in size.

CCCCC/C=C\C/C=C\C/C=C\C/C=C\CCCC(=O)NCC(=O)O
inactive: activity, negative = inhibition [1] 4.88% [at 2.67 µM] | activity, negative = inhibition [2] 6.96% [at 2.67 µM] | activity, negative = inhibition [3] 8.23% [at 2.67 µM] | activity, negative = inhibition [4] 0.575% [at 2.67 µM] | activity, negative = inhibition [5] -11.7% [at 2.67 µM] | activity, negative = inhibition [6] 3.88% [at 2.67 µM] | activity, negative = inhibition [7] 6.9% [at 2.67 µM] | max response [8] -2.63% | max response [9] -7.97% | max response [10] -17.5% | outcome [11] | outcome [12] | Potency [13]

O=c1c(C2CC(c3ccc(-c4ccc(Br)cc4)cc3)Cc3ccccc32)c(O)sc2ccccc12 (centres undefined)
inactive: max response [8] 0.288% | outcome [12] | Potency [14] | Potency [13]

C#CC(O)(C=CCl)CC (centres undefined)
inactive: max response [8] -0.331% | max response [9] -13.2% | outcome [15] | outcome [11] | outcome [16] | outcome [12] | Potency [14] | Potency [13]

CC(C)=CC1C(C(=O)OCN2C(=O)C3=C(CCCC3)C2=O)C1(C)C (centres undefined)
inactive: Potency [1] | Potency [2] | Potency [3] | Potency [17] | Potency [4] | Potency [5] | Potency [6] | Potency [18] | Potency [7] | max response [9] -22.7% | outcome [15] | max response [10] 2.15% | max response [11] -1.87% | outcome [16] | outcome [12] | Potency [14] | Potency [13]

C[C@]12CC[C@H]3[C@@H](CCC4=CC(=O)CC[C@@H]43)[C@@H]1CC[C@@H]2OC(=O)CCc1ccco1
inactive: max response [8] -3% | outcome [15] | max response [11] -2.06% | outcome [16] | outcome [12] | Potency [14]

CCC(C)C(C)(COC(N)=O)COC(N)=O (centres undefined)
inactive: max response [8] 1.47% | outcome [9] | max response [15] -3.56% | outcome [11] | outcome [19] | outcome [12] | Potency [14] | Potency [13]

CCC(CC)(CNC(=O)CCCO)c1cccc(OC)c1
inactive: max response [8] 0.244% | max response [9] -5.56% | max response [15] -1.8% | outcome [11] | outcome [12] | Potency [13]

CCCOC(=O)c1cncn1C(C)c1ccccc1 (centres undefined)
inactive: max response [8] -1.16% | max response [9] 1.16% | outcome [15] | max response [11] 3.77% | outcome [16] | outcome [12] | Potency [14] | Potency [13]

COc1cccc2c1C(=O)c1c(O)c3c(c(O)c1C2=O)C[C@@](O)(C(=O)CO)CC3OC1CC(N2CCOC(OC)C2)C(O)C(C)O1 (some centres undefined)
active: Potency [8] 16.8 nM | Potency [9] 0.0119 µM | Potency [15] 21.1 nM | Potency [11] 6.7 nM | Potency [14] 47.3 nM

CC(C)c1c(CN(C)C(C)Cc2ccccc2)n(C)n(-c2ccccc2)c1=O (centres undefined)
active: Potency [9] 8.41 µM
inactive: max response [10] 1.6% | max response [11] 4.46% | outcome [12] | Potency [14] | Potency [13]

CN=C1CN(O)C(c2ccccc2)=c2cc(Cl)ccc2=N1
inactive: max response [10] -12.7% and 2.13%

O=C(NCC1CCCCN1)c1cc(OCC(F)(F)F)ccc1OCC(F)(F)F (centres undefined)
inactive: outcome [20]

O=C1Nc2ccc(Cl)cc2C(c2ccccc2)=NC1O (centres undefined)
inactive: Potency [1] | Potency [2] | Potency [3] | Potency [17] | Potency [4] | Potency [5] | Potency [6] | Potency [18] | Potency [7] | max response [10] -4.67% and -16.2%

C[C@](O)(CS(=O)(=O)c1ccc(F)cc1)C(=O)Nc1ccc(C#N)c(C(F)(F)F)c1
inactive: Potency [1] | Potency [2] | Potency [3] | Potency [17] | Potency [4] | Potency [6] | Potency [18] | Potency [7] | outcome [15] | max response [10] 5.52% | max response [11] -9.3% | outcome [16] | outcome [12] | Potency [13]

CN(c1nccc(=O)[nH]1)C1CCN(c2nc3ccccc3n2Cc2ccc(F)cc2)CC1
inactive: outcome [20]

C[C@@H]1CC2=CC(=O)CC[C@@H]2[C@H]2CC[C@@]3(C)[C@@H](CC[C@]3(C)O)[C@@H]21
inactive: max response [15] -11% | max response [11] -27.8% | outcome [12] | Potency [13]

C[C@]12CC[C@@H]3c4ccc(OC(=O)N(CCCl)CCCl)cc4CC[C@H]3[C@@H]1CC[C@@H]2O
active: Potency [9] 29.9 µM
inactive: Potency [1] | Potency [2] | Potency [3] | Potency [17] | Potency [4] | Potency [5] | Potency [6] | Potency [18] | Potency [7] | max response [10] -1.74% | outcome [12] | Potency [13]

CO[C@@]1(NC(=O)Cc2cccs2)C(=O)N2C(C(=O)O)=C(COC(N)=O)CS[C@@H]21
inactive: outcome [20]

O=C1Nc2ccc(Cl)cc2C(c2ccccc2Cl)=NC1O (centres undefined)
inactive: Potency [2] | Potency [3] | Potency [17] | Potency [4] | Potency [5] | Potency [6] | Potency [18] | Potency [7] | max response [10] 3.46%

NC(=O)NC1N=C([O][Al])NC1=O (centres undefined)
inactive: outcome [20]

Clc1ccc2c(c1)C(c1ccccc1)=NCc1nncn1-2
inactive: Potency [1] | Potency [2] | Potency [3] | Potency [17] | Potency [4] | Potency [5] | Potency [6] | Potency [18] | Potency [7] | max response [10] 2.88%

CC(C)[C@H]1C(=O)N2CCC[C@H]2[C@]2(O)O[C@](NC(=O)[C@@H]3C[C@@H]4c5cccc6[nH]cc(c56)C[C@H]4N(C)C3)(C(C)C)C(=O)N12
inactive: max response [10] 22.9%

COP(=S)(OC)SCN1C(=O)c2ccccc2C1=O
inactive: Potency [1] | Potency [2] | Potency [3] | Potency [17] | Potency [4] | Potency [5] | Potency [6] | Potency [18] | Potency [7] | outcome [15] | max response [10] 6.87% | outcome [16] | outcome [12] | Potency [14]

Clc1ccccc1N1CCNCC1
inactive: outcome [9] | outcome [15] | outcome [11] | outcome [16] | outcome [19] | outcome [12] | Potency [14] | Potency [13]
